MRP reversal = reversal of MRP1-mediated doxorubicin resistance, primary screen, H69AR cells, doxorubicin co-treatment; differential viability (reversal), % at 10 µM; 85,000 tested, 0.04% active; H69AR cells + 2 uM doxorubicin, CellTiter-Glo, 72 h;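 active = viability drop by adding the cancer drug above about 55%, with treated viability meeting a 40% cutoff, limit read from the data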;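 note: larger differential means the compound sensitizes cells more to doxorubicin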
MRP1 act = H69AR viability gain despite doxorubicin, primary screen, MRP-1 activator project, H69AR cells, CellTiter-Glo; viability rescue; viability increase, % at 10 µM; 140,000 tested, 0.61% active; AID 799, 2007;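 active = viability gain under doxorubicin at or above a set limit, the compound median plus 3 SD, cut at about 4.7% in these data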;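 note: MRP-1 overexpressing cells given doxorubicin 25 µM after compound pretreatment; 18-22 h compound pretreatment then 72 h with doxorubicin before readout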
A number is an active result; n = inactive; x = no result shown. Shown is part of a subset that was picked to be rich in hits.

SMILES	MRP reversal	MRP1 act
CCOC(=O)CN1C(=O)C(Sc2nnc(-c3ccccc3OC)s2)CCc2ccccc21 (stereo not drawn)	n	x
COc1ccccc1-c1cc(C(=O)NC(C)c2ccccc2)no1 (stereo not drawn)	n	5.1
O=C(NCCCN1CCN(CCCNC(=O)c2cc([N+](=O)[O-])ccc2Cl)CC1)c1cc([N+](=O)[O-])ccc1Cl	x	n
O=C(/C=C/NNC(=O)c1ccccc1)c1ccc(Br)cc1	n	6.0
O=C(c1ccco1)N1CCN=C1SCc1cccc(F)c1	n	n
CCOC(=O)c1ccc(Nc2nc(-c3cccnc3)nc3ccccc23)cc1	x	n
COc1ccc(C2C(C(=O)OCC(=O)Nc3ccc(C)cc3)CCC(=O)N2c2ccc(OC)cc2)cc1 (stereo not drawn)	n	n
CCCCOc1ccc(C(=O)Oc2ccc(C)nc2)cc1	n	5.5
CCn1cnc2c1c(=O)n(CC(=O)N1CCc3ccccc31)c(=O)n2Cc1ccccc1	n	n
COc1cc2nc(NC(=O)c3ccc(Cl)cc3)[nH]c(=O)c2cc1OC	n	n
COc1ccc(CSC2=NCCN2)cc1Cl	n	9.7
CCOC(=O)CSc1nnc2c(n1)C1(C)CCC2C1(C)C (stereo not drawn)	x	n
COc1ccc(C2C(C(=O)OCC(=O)NC(C)(C)C)CCC(=O)N2c2ccc(C)cc2)cc1OC (stereo not drawn)	x	5.7
O=C(CSCCO)Nc1ccc(C23CC4CC(CC(C4)C2)C3)cc1	n	n
Cc1nc(C)c(C(=O)NNS(=O)(=O)c2ccccc2)s1	x	5.2
CCOC(=O)c1c(C)[nH]c(C2=NNC(=Nc3cccc(Cl)c3)SC2)c1C	x	n
CNc1oc(-c2ccc(C)cc2)nc1P(=O)(c1ccccc1)c1ccccc1	x	7.4
C#CC(C)(CC)NC(=O)Cn1nnc(-c2ccc(S(C)(=O)=O)cc2)n1 (stereo not drawn)	n	n
Cc1ccc(C2CC(C(F)(F)F)n3nc(C(=O)NCc4c(C)nn(C)c4C)c(Cl)c3N2)cc1 (stereo not drawn)	x	6.4
CCc1nnc(NC(=O)CCC(=O)N2CCN(CCc3ccccc3)CC2)s1	n	n
CNc1nc(Nc2ccc(Br)cc2)nc(N)c1[N+](=O)[O-]	x	n
CCOc1ccc(NC(=O)Nc2cc(C)ccc2F)cc1	n	n
COc1ccc(/C=N/Nc2cc(C)nc(NS(=O)(=O)c3ccc(C)cc3)n2)cc1	x	n
O=C(O)c1ccc(CSc2ncn[nH]2)cc1	n	n
COc1cccc(N=Nc2c(N)[nH]n3c(=O)cc(-c4ccccc4)nc23)c1	x	n
SMILES	MRP reversal	MRP1 act
CCOC(=O)c1sc(Nc2cccc(C)c2C)nc1C	n	n
O=C(Cc1ccccc1)Nc1ccccc1Oc1ccccc1	x	8.1
Cc1nn(C)c(C)c1CNC(=O)c1cnn2c1NC(c1ccccc1)CC2C(F)(F)F (stereo not drawn)	n	n
CC(=O)Nc1ccc2[nH]c(C)c(CC=C(Cl)Cl)c(=O)c2c1	n	6.8
Cc1ccc(NC(=O)NC(=O)CN2C(=O)NC3(CCCCCCC3)C2=O)c(C)c1	n	n
COc1ccc(C2CC(c3ccc(Cl)cc3)n3nc(N)nc3N2)cc1 (stereo not drawn)	n	30
Cn1c[n+](C)cc1-c1ccc(/C(N)=N/O)cc1	x	n
Nn1c(SC/C=C/c2ccccc2)nnc1-c1ccco1	n	n
CC(C)C[C@H]1C(=O)N2CCC[C@H]2[C@]2(O)O[C@](NC(=O)[C@@H]3C=C4c5cccc6[nH]c(Br)c(c56)CC4N(C)C3)(C(C)C)C(=O)N12 (stereo partly drawn)	n	n
COc1ccc(Nc2nnc(SCC(=O)/C=C3/N(C)c4ccccc4C3(C)C)s2)cc1	x	n
Cc1ccc(NC(=O)/C(=C\c2ccc3c(c2)OCO3)NC(=O)c2ccco2)cc1	x	n
COc1ccccc1-c1cc(C(=O)NC(C)C)no1	n	n
CC(C)n1nc(C(=O)Oc2cccc(Cl)c2Cl)c2ccccc2c1=O	x	n
Cc1ccsc1/C=N/NC(=O)CSCc1ccc(Cl)cc1	x	n
Cc1ccc(/C=N/NC(=O)CSCc2ccc(Cl)cc2)cc1	x	6.3
S=c1[nH]nc(COc2ccc(Cl)cc2)o1	n	4.9
COc1ccccc1C(=O)N/N=C/c1cnc2ccccc2n1	x	n
O=C1CCCN1c1ccc(S(=O)(=O)Oc2ccc(Cl)cc2)cc1[N+](=O)[O-]	x	n
Cc1ccc(/C=C2\SC(=S)N(CCCC(=O)Nc3nccs3)C2=O)cc1	x	5.3
COC(=O)C1=C(C)N=C2SCCC(=O)N2C1c1ccc(C(=O)OC)cc1 (stereo not drawn)	n	n
Cc1csc(C(C#N)C(=O)c2cc3ccccc3o2)n1 (stereo not drawn)	n	6.1
CCCCn1nnc(NC(=S)NC(=O)c2cccs2)n1	x	8.8
COC(=O)c1ccc(CNC(=O)COC(=O)C2CCC(C(C)(C)C)CC2)cc1 (stereo not drawn)	x	n
CCSc1nnc(-c2ccc(Cl)cc2)c2ccccc12	x	n
CC(=O)c1ccc(NC(=O)CCCN2C(=O)/C(=C/C(C)=C/c3ccccc3)SC2=S)cc1	x	6.1
SMILES	MRP reversal	MRP1 act
O=C(Nc1nc(-c2ccc(Oc3ccccc3)cc2)cs1)C1=COCCO1	x	7.1
CCC1(C)Cc2c(sc3nnn(CC(=O)Nc4ccccc4C)c(=O)c23)CO1 (stereo not drawn)	x	n
COc1ccc(NC(=O)c2oc3ccccc3c2NC(=O)c2ccc3c(c2)OCO3)cc1	x	8.4
Clc1ccc(CON/C=N/c2ncnc3sccc23)c(Cl)c1	x	n
CCCC(=O)Nc1ccccc1Sc1ncnc2scc(-c3ccccc3)c12	x	n
CCc1nccn1C(=O)c1cnn2c(C(F)F)cc(-c3ccccc3)nc12	x	n
Cn1c(N)c(C(=O)COC(=O)CSc2ccc(Cl)cc2)c(=O)n(C)c1=O	x	n
Cc1cc(C)c(S(=O)(=O)Nc2ccc(OCC(=O)O)cc2)c(C)c1	n	n
O=C(CSc1nc2[nH]ncc2c(=O)[nH]1)N1CCCCC1	x	n
CCOC(=O)/C(=N\Nc1ccccc1Cl)N1CCN(Cc2ccccc2)CC1	x	5.1
Cc1cc(NC(=O)CCN2C(=O)c3ccccc3C2=O)no1	n	n
CC(=O)Nc1nc(C)c(Oc2ccc(Cl)cc2Cl)c(=O)[nH]1	n	32
CC1=C(C(=O)OCC(C)C)C(c2cccs2)NC(=S)N1 (stereo not drawn)	x	n
O=C(O)CCCCCCCCCC(=O)c1cccs1	n	n
Cc1cc(Br)ccc1NC(=O)CNC(=O)CN1C(=O)NC2(CCCCCC2)C1=O	n	7.5
N#Cc1ccccc1Cn1cc(/C=C/[N+](=O)[O-])c2ccccc21	x	n
O=C(CN1C(=O)S/C(=C\c2ccc(Cl)cc2)C1=O)NNC(=O)c1ccccc1O	x	7.7
O=C(O)c1cccc(N2C(=O)C3CC=C(Cl)CC3C2=O)c1 (stereo not drawn)	n	10.3
Cc1nnc2sc(-c3ccncc3)nn12	n	17
O=C(Nc1ccc(O)cc1)C1CCCO1 (stereo not drawn)	n	27.8
Cc1cc(C)nc(NN2C(=O)/C(=C/c3ccc(O)cc3)SC2=S)n1	x	7.8
Cc1cccc(-n2c(SCC(=O)Nc3ncc(Cl)cc3Cl)nc3ccccc32)c1	x	5.9
CCCCC1CC(CSc2ncn[nH]2)OC1=O (stereo not drawn)	n	n
COC(=O)CNC(=O)CSc1nnc(C)c(=O)[nH]1	x	n
CCOc1ccccc1NC(=O)c1ccc(Cl)c(NC(=O)CC(c2ccccc2)c2ccccc2)c1	x	n
SMILES	MRP reversal	MRP1 act
COc1ccc(NC(=O)C(c2cc3c(cc2[N+](=O)[O-])OCO3)N(C)c2ccccc2)cc1 (stereo not drawn)	x	n
Brc1ccc(CSc2ncn[nH]2)cc1	n	4.9
O=C(N/N=C1\CCc2ccccc21)c1ccccc1O	x	n
Cc1ccc(S(=O)(=O)NNC(=O)c2snnc2C)cc1	n	n
COP(=O)(OC)c1nc(-c2ccccc2)oc1NCc1ccccc1	x	n
CCC(CO)NCc1cc(OC)c(OCC(=O)NCCc2ccccc2)cc1Br (stereo not drawn)	x	n
